Screening results (PubChem BioAssay)
This excerpt belongs to a sample that is enriched for hits.
FECH inh: human FECH heme synthesis enzyme inhibition; purified FECH, Ni-mesoporphyrin absorbance 550 nm; calls only at 10 µM (by protocol); actives 3.3% (n = 20,000); P22830;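 active = enzyme reaction rate more than 3 SD below the solvent-only control wells on the same plate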;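 also: lower slope than DMSO wells means FECH inhibition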
Target sequence (P22830 whole entry, looked up): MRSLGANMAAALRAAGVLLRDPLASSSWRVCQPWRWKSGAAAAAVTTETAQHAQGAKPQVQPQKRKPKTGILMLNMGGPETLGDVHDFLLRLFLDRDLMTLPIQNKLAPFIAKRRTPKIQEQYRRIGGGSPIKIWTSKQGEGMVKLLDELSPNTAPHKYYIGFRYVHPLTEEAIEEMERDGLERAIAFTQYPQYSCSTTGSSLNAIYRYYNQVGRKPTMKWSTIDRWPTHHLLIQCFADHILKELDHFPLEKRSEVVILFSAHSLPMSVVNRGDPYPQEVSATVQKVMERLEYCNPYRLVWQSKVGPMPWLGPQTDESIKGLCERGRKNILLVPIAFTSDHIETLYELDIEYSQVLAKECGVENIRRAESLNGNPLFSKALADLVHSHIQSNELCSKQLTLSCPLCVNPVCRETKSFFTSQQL
Large screens that a line does not name were inactive.

C=C1C2(C(=O)N3CCC(c4ccc(F)cc4)C3)CC[C@@H](C2)C1(C)C (stereo partly drawn)	none
CCOc1ccc(Cn2c(CNS(=O)(=O)c3ccc(OC)cc3)nc3cccnc32)cc1	none
Cc1ccccc1-c1nc2nc(CNCc3ccccc3)cc(=O)n2[nH]1	FECH inh active
O=C(c1cc(COc2cncc(Cl)c2)on1)N1CC(n2cccn2)C1	none
O=c1cc(CNc2ccccc2Cl)nc2nc(NCc3ccccc3)[nH]n12	FECH inh active
CC(C)c1cc(C(=O)N2CCC(O)(CO)CC2)cs1	none
CCc1cccc(C)c1NC(=O)CN1CCN(Cc2ccccc2C)S1(=O)=O	none
Cc1cc(C)cc(-n2c(CN3CCN(S(=O)(=O)c4cccc5nsnc45)CC3)nc3cccnc32)c1	FECH inh active
CCCc1cc(=O)n2[nH]c(CNc3c(C)cccc3C)nc2n1	none
COc1cccc(-c2cc(=O)[nH]c(SCc3nc(-c4ccccc4C)oc3C)n2)c1	none
Cc1cccc(S(=O)(=O)Nc2cnc(N3CC=C(c4ccccc4C)CC3)c(C(=O)O)c2)c1	none
CCc1cccc(N2C(=O)N(CC(=O)NC3CCCC3)c3ccccc3S2(=O)=O)c1	none
NC(=O)C1CCN(C(=O)CN2c3ccc(Br)cc3-c3ccccc3S2(=O)=O)CC1	none
Cc1ccc(Cn2c(CCNC(=O)Nc3ccccc3Br)nc3cccnc32)cc1	none
COc1ccc(CN2CCCN(CC(=O)Nc3ccc(OC)cc3)S2(=O)=O)cc1	none
Cc1cc(C)n(C(C)Cn2cnc(-c3ccccc3)c2-c2nccn2C)n1 (stereo not drawn)	none
CCCc1ccc(S(=O)(=O)NCc2nc3cccnc3n2C)cc1	FECH inh active
Cc1ncc(CC(=O)N2CCC(N3CCCC(C(=O)NC4CC4)C3)CC2)c(=O)[nH]1 (stereo not drawn)	none
Cc1ccc(CN2CCCN(CC(=O)Nc3cc(C)ccc3C)S2(=O)=O)cc1	none
CSc1cccc(NC(=O)CN2CCCN(Cc3cccc(C)c3)S2(=O)=O)c1	none
COCCn1c(CNS(=O)(=O)c2ccc(CC(C)C)cc2)nc2cccnc21	FECH inh active
CC(C)Nc1cc(N2CCN(Cc3nccn3C(C)C)CC2)ncn1	none
Cc1c(NCc2ccccn2)cccc1C(=O)N(C)C(C)c1ccon1 (stereo not drawn)	none
COc1ccc(C)cc1NC(=O)Cn1nc(N2CCN(c3ccc(F)cc3)CC2)ccc1=O	none
Cc1ccc(-n2c(CN3CCN(S(=O)(=O)c4cc(F)cc(F)c4)CC3)nc3cccnc32)cc1	FECH inh active
COc1ccc(Cl)cc1NCc1cc(=O)n2[nH]c(-c3ccccc3C)nc2n1	none
Cc1ccc(-c2ccc(N3CCC(C(=O)NCCCN(C)Cc4ccccc4)CC3)nn2)cc1	none
Cc1ccc(CC(=O)NCCn2c(C(F)(F)F)nc3cccnc32)cc1	none
COc1cccc(S(=O)(=O)N2CCN(Cc3nc4cccnc4n3-c3cccc(C)c3)CC2)c1	none
CCOc1ccccc1NCc1nc2nc(C)c(Cc3ccc(Cl)cc3)c(=O)n2[nH]1	FECH inh active
COc1ccccc1Cn1c(CNS(=O)(=O)c2ccc(F)cc2)nc2cccnc21	none
Cc1nc(C)n(CCCNC(C)CO)n1 (stereo not drawn)	none
O=C(CN1CCCC1c1nc(-c2ccncc2)no1)NCc1ccccc1F (stereo not drawn)	none
COc1ccc(NC(=O)CN(C)S(=O)(=O)c2ccc(C(=O)N3CCOCC3)s2)cc1	FECH inh active
O=C(NC1CC1)C1CCN(c2ccc(-c3ccccc3)nn2)CC1	FECH inh active
CCC1=NOC(C(=O)N2CCC(Cc3nncn3-c3ccccc3)CC2)C1 (stereo not drawn)	none
COc1ccc(OC)c(NC(=O)CN2CCCN(Cc3ccccc3)S2(=O)=O)c1	none
Cc1ccc(-c2n[nH]c(Cc3ccccc3)n2)cc1N1CCNC1=O	none
Fc1ccc(C2(c3noc(COc4cccnc4)n3)CCOC2)cc1 (stereo not drawn)	none
COc1cccc(NC(=O)CN2CCN(Cc3ccc(F)cc3)S2(=O)=O)c1	none
COc1ccc(-c2cc(N3CCN(S(=O)(=O)Cc4ccccc4)CC3)ncn2)cc1OC	none
COc1cccc(Nc2nc(NCC(C)O)nc3c2cnn3-c2ccccc2)c1 (stereo not drawn)	none
C=CCN(Cc1ccncc1)C(=O)C1=C(C)NC(=O)NC1c1cccnc1 (stereo not drawn)	none
CN1CC(=O)N(CC(=O)Nc2cccc(-c3ccno3)c2)c2ccccc2C1=O	none
Cc1ccccc1Nc1oc2c(c1-c1ccccc1)c(=O)n(C)c(=O)n2C	none
CCC(C(=O)N1CCCOc2c(cccc2OC)C1)n1cccn1 (stereo not drawn)	none
NS(=O)(=O)c1ccc(NC(=O)c2ccc(=O)n(Cc3ccc(Cl)cc3)c2)cc1	none
O=C(CCC(=O)N1CCOC2(CNCCOC2)C1)NC1CCCC1 (stereo not drawn)	none
Cc1ccccc1-c1nc2nc(CNc3c(C)cccc3C)cc(=O)n2[nH]1	none
CC(=O)Nc1ccc(NC(=O)CN2C(=O)CN(C)C(=O)c3ccccc32)cc1	none
CCOC(=O)c1cc2ccsc2n1CC(=O)Nc1ccc(F)c(Cl)c1	none
O=C1CCS(=O)(=O)N1c1ccc(S(=O)(=O)NCC2CCCO2)cc1 (stereo not drawn)	none
O=C1CN(Cc2ccc(F)cc2)S(=O)(=O)c2ccccc2N1Cc1ccc(Cl)cc1	none
